# Results from PubChem BioAssay (NCATS).
# A number with no mark means an inactive call. Results filed as inconclusive are left out. Entries that show only a call come without a potency. Activity calls are given as the source filed them. Unless noted, calls come from the whole dose curve; as a rule, active = well fitted curve in the direction sought with a large enough effect; inconclusive = small, poorly fitted or top-dose-only effect, or another doubt; inactive = no such curve, though single readings can be large; an effect the other way counts as inactive or inconclusive.
# Columns and labels:
# [1] = target: Lysosomal acid glucosylceramidase (Homo sapiens) (UniProt P04062); assay: Glucocerebrosidase-p2 (AID 348; in the data active = potency below about 10 µM; note: potency is the fitted concentration of half-maximal effect); conditions: purified GBA, blue fluorogenic substrate, 40 min
# Outline: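 Normal human glucocerebrosidase (0.2 nM) with blue fluorogenic substrate (80 uM final) in citrate/phosphate pH 5.9 with 10mM sodium taurocholate, 0.01% tween-20; 40 min RT, NaOH/glycine stop; fluorescence Ex 365/Em 440; AC50 from a titration from 0.6 nM upwards.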
# [2] = AP1 Signaling Pathway (AID 357; active = well fitted curve in either direction with a large enough effect, not every such curve was filed as active); conditions: ME-180 AP-1-bla reporter, EGF-induced, beta-lactamase ratio, 5 h; at 7.69 µM (top of the series) unless noted
# Outline: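 AP-1-bla ME-180 cells with beta-lactamase reporter under AP-1 response element, stimulated with EC50 EGF; compounds titrated, 5 hours at 37 degrees Celsius. CCF4 read at 460/530 nm ratio; positive and negative modulators judged by AC50.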
# [3] = NFAT Signaling Pathway (AID 444; active = well fitted curve in either direction with a large enough effect, not every such curve was filed as active;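 note: carbachol stimulus at about its EC50 of 1 µM final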); conditions: Jurkat NFAT-bla M1, carbachol, beta-lactamase ratio, 5 h; at 7.69 µM (top of the series) unless noted
# Outline: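 Jurkat cells carrying an NFAT-driven β-lactamase reporter and co-transfected muscarinic M1 receptor were treated with compound plus carbachol (1 uM final, an EC50 level) for 5 h at 37 °C. CCF4 loading followed for 1 h at RT; 460/530 nm ratio gave %activity.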
# [4] = Stat Signaling Pathway (AID 446; active = well fitted curve in either direction with a large enough effect, not every such curve was filed as active;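 note: ME-180 cervical cancer cells given 40 pM IL-6 alongside compound; SIE-controlled beta-lactamase reporter measured as 460/530 nm FRET emission ratio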); conditions: ME-180 (cervical carcinoma) SIE beta-lactamase reporter, IL-6 stimulated, 5 h; at 7.69 µM (top of the series) unless noted
# Outline: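 FRET read-out (405 nm excitation, 460/530 nm emission) of a beta-lactamase reporter under a STAT-inducible element in ME-180 cervical carcinoma cells. Cells with compound receive 40 pM IL-6 for 5 h. Values are normalised to AC90 stimulation and AC90 JAK-inhibitor controls.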
# [5] = target: Glucocorticoid receptor (Homo sapiens) (UniProt P04150); assay: GR-GFP Redistribution (AID 450;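 active = compounds whose dose series gives a full or clear partial fitted curve of increased nuclear translocation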; note: potency is the fitted concentration of half-maximal effect); conditions: U2OS GR-GFP nuclear translocation, laser cytometry, 2 h
# [6] = target: Glucocorticoid receptor (Homo sapiens) (UniProt P04150); assay: GR-EFC Redistribution (AID 451; calls by dose curve; note: potency is the fitted concentration of half-maximal effect); conditions: CHO-K1 GR-EFC translocation, beta-gal luminescence, 2 h
# Outline: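 CHO-K1 cells stably expressing nuclear-localized β-gal enzyme acceptor and GR fused C-terminally to the enzyme donor fragment; ligand-driven nuclear translocation restores β-gal by complementation. Compounds titrated up to 46 uM final, 2 h at 37 °C; luminescence read.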
# [7] = target: Mitogen-activated protein kinase 10 (Mus musculus) (UniProt Q61831); assay: JNK3 AlphaScreen Assay (AID 530; active = well fitted curve in either direction with a large enough effect, not every such curve was filed as active;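 note: kinase came from lysate of stimulated human HepG2 cells; signal reports phosphorylation of biotinylated GST-cJun 1-79 at Ser73 with 10 µM ATP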); conditions: JNK3 lysate, c-Jun phosphorylation; series mostly up to 57.1 µM
# Outline: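 Phosphorylation of biotinylated GST-cJun(1-79) at Ser73 is measured by AlphaScreen proximity luminescence. Enzyme is JNK3 in HepG2 lysates activated with interleukin-1beta and tumor necrosis factor alpha; ATP is 10 uM final.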
# [8] = target: 3',5'-cyclic-AMP phosphodiesterase 4B (Homo sapiens) (UniProt Q07343); assay: qHTS Assay for Inhibitors of PDE-IV (AID 607; active = well fitted activation curve with a large enough effect in the main read-out, with a control signal flat, not every such curve was filed as active); conditions: HEK293 ACTOne CNG channel cells, membrane potential fluorescence; series mostly up to 22.9 µM
# Outline: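 Cell-based read-out of cAMP via a modified cyclic nucleotide-gated channel and membrane potential dye (535/590 nm) in HEK293 cells expressing PDE4 endogenously. Compounds tested up to 22.9 uM final; 100 uM RO 20-1724 reference.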
# [9] = target: Dual specificity protein kinase CLK4 (Homo sapiens) (UniProt Q9HAZ1); assay: qHTS Assay for Inhibitors of CDC-like Kinase 4 (Kinase-Glo Assay) (AID 1770); conditions: recombinant Clk4, Kinase-Glo ATP depletion luminescence; series mostly up to 66.7 µM; note: nearly all actives have a fitted effect of over 65% in size; note: potency is the fitted concentration of half-maximal effect
# Outline: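 Luminescent ATP-depletion read-out (Kinase-Glo) after 4.5 h room-temperature reaction of Clk4 (25 nM final) with RS peptide (100 uM) and ATP (1 uM), pH 7.5 Tris buffer with MgCl2 and DTT.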
# [10] = target: Dual specificity protein kinase CLK4 (Homo sapiens) (UniProt Q9HAZ1); assay: qHTS Assay for Inhibitors of CDC-like Kinase 4 (ADP-Glo Assay) (AID 1771); conditions: recombinant CLK4, ADP-Glo luminescence; series mostly up to 80 µM; note: nearly all actives have a fitted effect of over 70% in size; note: potency is the fitted concentration of half-maximal effect
# Outline: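 Compounds are pin-transferred onto substrate mix (100 uM RS peptide, 1 uM ATP), then 25 nM Clk4 is added. After 1 hr at room temperature, ADP-Glo reagent runs 45 min, detection reagent 30 min, then luminescence is read.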
# [11] = target: Dual specificity protein kinase CLK4 (Homo sapiens) (UniProt Q9HAZ1); assay: qHTS Assay for Inhibitors of CDC-like Kinase 4 (ADP-FP Assay) (AID 1795); conditions: Transcreener ADP fluorescence polarization; series mostly up to 50 µM; note: nearly all actives have a fitted effect of over 60% in size; note: potency is the fitted concentration of half-maximal effect;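 for activity change, negative = inhibition: recombinant human CLK4 phosphorylating RS repeat peptide at 1 µM ATP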
# Outline: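 Kinase activity was measured as ADP production using Transcreener orange tracer (4 nM) and ADP antibody (1 ug/mL) fluorescence polarization, with ADP calculated from a calibration curve. The 1 h reaction contained 6.25 nM Clk4, 1 uM ATP and 100 uM RS peptide at pH 7.5 with Mg2+.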
# [12] = target: Ubiquitin carboxyl-terminal hydrolase 1 (Homo sapiens) (UniProt O94782); assay: Inhibitors of USP1/UAF1: Pilot qHTS (AID 504865); conditions: purified USP1/UAF1, Ub-rhodamine cleavage fluorescence; series mostly up to 54.9 µM;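 note: rhodamine fluorescence freed from ubiquitin-rhodamine substrate followed over time; top concentration of the series differs between compounds; nearly all actives have a fitted effect of over 35% in size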
# Outline: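 Deubiquitinase activity followed as kinetic rhodamine fluorescence release from 150 nM Ub-Rho. 1 nM USP1/UAF1 with compound, after 15 min room-temperature preincubation, in HEPES pH 7.8 buffer containing TCEP, EDTA, BSA and Tween-20.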
# [13] = Primary qHTS for small molecule stabilizers of the endoplasmic reticulum resident proteome: Secreted ER Calcium Modulated Protein (SERCaMP) assay (AID 1508630); conditions: SH-SY5Y GLuc-SERCaMP (Gaussia luciferase released on ER calcium loss) secretion, thapsigargin, luminescence; series mostly up to 38.4 µM
# Outline: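 The SH-SY5Y reporter protocol was run at 3 concentrations up to 38.3 uM (primary) or 11 concentrations (follow-up): 16 h compound, 100 nM thapsigargin for 4 h, then extracellular luciferase luminescence.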
# [14] = target: Cytochrome P450 1A2 (Homo sapiens) (UniProt P05177); assay: p450-cyp1a2 (AID 410; calls by dose curve; note: potency is the fitted concentration of half-maximal effect); conditions: recombinant CYP1A2, luciferin-ME demethylation, luminescence; series mostly up to 57 µM
# Outline: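 O-Demethylation of luciferin 6' methyl ether by human CYP1A2 is monitored as luciferase luminescence. Substrate sits at Km (100uM); enzyme is 20nM. Values are scaled to 57 uM furafylline as maximal inhibition.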
# [15] = target: Cytochrome P450 3A4 (Homo sapiens) (UniProt P08684); assay: qHTS Assay for Activators of Cytochrome P450 3A4 (AID 885); conditions: recombinant CYP3A4, Luciferin-PPXE luminescence, 60 min; series mostly up to 57.1 µM; note: nearly all actives have a fitted effect of over 65% in size
# Outline: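 Luminescent readout of luciferin formed from 25 uM Luciferin-PPXE (KM level) by 20 nM CYP3A4 in 200 mM KPO4, with 60 min NADPH-driven reaction at room temperature after 10 min compound exposure. Ketoconazole (57 uM) defined 100% inhibition.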
# [16] = target: Cytochrome P450 2C19 (Homo sapiens) (UniProt P33261); assay: qHTS Assay for Inhibitors and Substrates of Cytochrome P450 2C19 (AID 899); conditions: recombinant CYP2C19, luciferin-H EGE luminescence; series mostly up to 57.1 µM; note: potency is the fitted concentration of half-maximal effect; nearly all actives have a fitted effect of over 60% in size
# Outline: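 NADPH-dependent conversion of Luciferin-H EGE (10uM, at KM) by 5nM enzyme in 50mM KPO4, 60 min at 37C following 10 min compound preincubation. Stopped with luciferin detection buffer; luminescence read after 20 min.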
# [17] = target: Cytochrome P450 3A4 (Homo sapiens) (UniProt P08684); assay: qHTS Assay for Inhibitors and Substrates of Cytochrome P450 3A4 (AID 884); conditions: recombinant CYP3A4, Luciferin-PPXE luminescence; series mostly up to 57.1 µM; note: potency is the fitted concentration of half-maximal effect; nearly all actives have a fitted effect of over 50% in size
# Outline: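 Luminescent readout of luciferin produced by CYP3A4 (20 nM) dealkylation of Luciferin-PPXE, 25 uM (its KM). NADPH-driven reaction ran 60 min at RT after 10 min compound preincubation; data scaled to 57 uM ketoconazole as 100% inhibition.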
# Sequence of 3',5'-cyclic-AMP phosphodiesterase 4B (Homo sapiens) (Q07343 whole entry, looked up): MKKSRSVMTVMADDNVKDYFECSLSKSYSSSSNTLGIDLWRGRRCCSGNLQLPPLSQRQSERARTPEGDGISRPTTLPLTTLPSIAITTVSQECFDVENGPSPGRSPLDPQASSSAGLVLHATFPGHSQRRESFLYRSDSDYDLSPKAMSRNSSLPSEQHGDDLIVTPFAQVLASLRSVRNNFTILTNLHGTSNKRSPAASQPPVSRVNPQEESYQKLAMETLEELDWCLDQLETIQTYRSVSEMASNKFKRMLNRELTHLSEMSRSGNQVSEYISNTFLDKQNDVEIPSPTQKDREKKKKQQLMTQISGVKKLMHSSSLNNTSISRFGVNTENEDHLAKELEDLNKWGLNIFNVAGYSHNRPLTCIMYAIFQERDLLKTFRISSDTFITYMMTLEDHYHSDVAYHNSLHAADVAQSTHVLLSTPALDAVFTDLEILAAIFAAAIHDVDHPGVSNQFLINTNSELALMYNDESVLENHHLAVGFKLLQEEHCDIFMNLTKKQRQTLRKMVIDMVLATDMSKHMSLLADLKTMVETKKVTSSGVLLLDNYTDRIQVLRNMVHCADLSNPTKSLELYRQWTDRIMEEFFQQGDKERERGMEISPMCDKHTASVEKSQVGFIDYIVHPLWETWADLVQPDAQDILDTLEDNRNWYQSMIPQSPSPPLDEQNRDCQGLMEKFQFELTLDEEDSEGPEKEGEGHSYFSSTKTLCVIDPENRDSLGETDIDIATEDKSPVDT
# Sequence of Dual specificity protein kinase CLK4 (Homo sapiens) (Q9HAZ1 whole entry, looked up): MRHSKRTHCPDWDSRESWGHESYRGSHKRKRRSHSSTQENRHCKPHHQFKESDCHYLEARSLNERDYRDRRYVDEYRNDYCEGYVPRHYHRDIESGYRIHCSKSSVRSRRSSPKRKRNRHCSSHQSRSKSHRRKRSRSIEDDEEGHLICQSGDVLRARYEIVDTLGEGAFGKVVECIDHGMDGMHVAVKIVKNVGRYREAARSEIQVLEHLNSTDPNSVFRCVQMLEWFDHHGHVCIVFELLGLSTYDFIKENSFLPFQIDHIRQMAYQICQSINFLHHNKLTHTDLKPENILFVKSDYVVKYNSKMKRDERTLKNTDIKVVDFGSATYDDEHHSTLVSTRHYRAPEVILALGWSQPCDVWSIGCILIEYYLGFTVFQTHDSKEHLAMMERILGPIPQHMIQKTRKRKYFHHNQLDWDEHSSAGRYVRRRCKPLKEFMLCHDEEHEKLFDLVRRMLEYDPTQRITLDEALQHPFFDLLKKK
# Sequence of Ubiquitin carboxyl-terminal hydrolase 1 (Homo sapiens) (O94782 whole entry, looked up): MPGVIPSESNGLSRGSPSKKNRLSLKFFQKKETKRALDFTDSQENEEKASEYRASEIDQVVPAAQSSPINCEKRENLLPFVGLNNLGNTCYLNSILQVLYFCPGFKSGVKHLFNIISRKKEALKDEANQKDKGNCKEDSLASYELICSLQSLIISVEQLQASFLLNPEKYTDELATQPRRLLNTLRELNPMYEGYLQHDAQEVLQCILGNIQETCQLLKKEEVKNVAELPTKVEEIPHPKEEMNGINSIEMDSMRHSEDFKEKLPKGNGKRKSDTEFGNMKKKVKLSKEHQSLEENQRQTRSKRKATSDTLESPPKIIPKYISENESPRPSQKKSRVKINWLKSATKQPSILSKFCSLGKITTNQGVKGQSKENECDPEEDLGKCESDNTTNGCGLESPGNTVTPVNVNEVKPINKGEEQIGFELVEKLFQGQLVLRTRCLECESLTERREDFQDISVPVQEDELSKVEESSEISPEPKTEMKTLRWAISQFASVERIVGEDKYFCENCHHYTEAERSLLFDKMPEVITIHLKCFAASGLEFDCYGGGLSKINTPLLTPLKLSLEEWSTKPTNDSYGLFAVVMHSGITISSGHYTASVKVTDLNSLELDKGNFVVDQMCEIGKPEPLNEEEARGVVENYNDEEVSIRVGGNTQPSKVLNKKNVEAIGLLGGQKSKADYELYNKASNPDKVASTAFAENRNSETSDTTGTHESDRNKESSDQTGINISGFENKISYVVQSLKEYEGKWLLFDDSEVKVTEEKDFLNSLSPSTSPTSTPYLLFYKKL
# Sequence of Glucocorticoid receptor (Homo sapiens) (P04150 whole entry, looked up, the tested form may be a part): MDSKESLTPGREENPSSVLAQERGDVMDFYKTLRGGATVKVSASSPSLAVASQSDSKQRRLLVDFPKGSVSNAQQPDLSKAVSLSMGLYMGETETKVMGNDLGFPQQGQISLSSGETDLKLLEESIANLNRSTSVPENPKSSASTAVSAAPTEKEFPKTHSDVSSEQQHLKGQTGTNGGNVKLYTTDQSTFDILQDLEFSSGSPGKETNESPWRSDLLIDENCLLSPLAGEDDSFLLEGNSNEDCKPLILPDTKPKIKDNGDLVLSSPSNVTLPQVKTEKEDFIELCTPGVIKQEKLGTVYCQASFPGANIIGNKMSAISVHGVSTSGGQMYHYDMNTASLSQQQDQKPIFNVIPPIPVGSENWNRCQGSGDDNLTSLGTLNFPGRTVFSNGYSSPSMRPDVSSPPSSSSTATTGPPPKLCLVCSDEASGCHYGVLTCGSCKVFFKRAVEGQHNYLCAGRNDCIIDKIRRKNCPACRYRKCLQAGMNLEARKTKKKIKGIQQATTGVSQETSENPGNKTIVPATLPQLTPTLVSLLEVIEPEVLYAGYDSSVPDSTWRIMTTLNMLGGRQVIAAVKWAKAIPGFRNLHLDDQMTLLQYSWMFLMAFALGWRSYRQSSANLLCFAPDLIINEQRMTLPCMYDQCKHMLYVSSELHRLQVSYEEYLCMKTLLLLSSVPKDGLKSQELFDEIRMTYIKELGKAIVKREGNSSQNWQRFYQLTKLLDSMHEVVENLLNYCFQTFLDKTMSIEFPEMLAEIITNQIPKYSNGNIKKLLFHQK
# Sequence of Cytochrome P450 1A2 (Homo sapiens) (P05177 whole entry, looked up): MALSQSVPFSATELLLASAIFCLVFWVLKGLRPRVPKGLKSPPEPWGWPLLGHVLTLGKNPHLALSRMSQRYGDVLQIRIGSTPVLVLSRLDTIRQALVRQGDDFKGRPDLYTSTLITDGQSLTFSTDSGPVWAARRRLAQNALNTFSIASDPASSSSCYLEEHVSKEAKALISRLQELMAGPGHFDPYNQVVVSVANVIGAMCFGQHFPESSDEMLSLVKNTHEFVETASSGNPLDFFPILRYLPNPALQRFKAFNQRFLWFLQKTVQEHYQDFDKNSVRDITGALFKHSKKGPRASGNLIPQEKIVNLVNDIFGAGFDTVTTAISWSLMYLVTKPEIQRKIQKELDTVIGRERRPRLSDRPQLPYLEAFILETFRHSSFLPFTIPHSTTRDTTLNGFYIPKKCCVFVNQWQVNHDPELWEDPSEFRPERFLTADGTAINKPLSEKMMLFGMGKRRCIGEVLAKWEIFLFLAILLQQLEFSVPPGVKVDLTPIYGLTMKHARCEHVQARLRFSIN
# Sequence of Lysosomal acid glucosylceramidase (Homo sapiens) (P04062 whole entry, looked up): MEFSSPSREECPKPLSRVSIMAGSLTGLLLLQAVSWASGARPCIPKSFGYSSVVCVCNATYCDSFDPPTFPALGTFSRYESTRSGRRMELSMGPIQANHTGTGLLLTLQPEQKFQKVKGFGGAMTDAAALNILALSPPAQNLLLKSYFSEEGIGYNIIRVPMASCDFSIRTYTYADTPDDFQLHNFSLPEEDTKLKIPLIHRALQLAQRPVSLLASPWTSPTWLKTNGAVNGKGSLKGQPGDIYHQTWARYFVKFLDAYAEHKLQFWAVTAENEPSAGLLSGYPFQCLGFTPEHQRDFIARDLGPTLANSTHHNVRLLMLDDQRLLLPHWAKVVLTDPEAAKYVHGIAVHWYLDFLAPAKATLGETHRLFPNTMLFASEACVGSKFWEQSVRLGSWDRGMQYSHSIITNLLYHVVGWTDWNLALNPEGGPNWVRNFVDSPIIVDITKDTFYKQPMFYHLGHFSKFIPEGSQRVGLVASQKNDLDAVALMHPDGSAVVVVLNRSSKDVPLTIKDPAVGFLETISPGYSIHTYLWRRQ
# Sequence of Cytochrome P450 3A4 (Homo sapiens) (P08684 whole entry, looked up): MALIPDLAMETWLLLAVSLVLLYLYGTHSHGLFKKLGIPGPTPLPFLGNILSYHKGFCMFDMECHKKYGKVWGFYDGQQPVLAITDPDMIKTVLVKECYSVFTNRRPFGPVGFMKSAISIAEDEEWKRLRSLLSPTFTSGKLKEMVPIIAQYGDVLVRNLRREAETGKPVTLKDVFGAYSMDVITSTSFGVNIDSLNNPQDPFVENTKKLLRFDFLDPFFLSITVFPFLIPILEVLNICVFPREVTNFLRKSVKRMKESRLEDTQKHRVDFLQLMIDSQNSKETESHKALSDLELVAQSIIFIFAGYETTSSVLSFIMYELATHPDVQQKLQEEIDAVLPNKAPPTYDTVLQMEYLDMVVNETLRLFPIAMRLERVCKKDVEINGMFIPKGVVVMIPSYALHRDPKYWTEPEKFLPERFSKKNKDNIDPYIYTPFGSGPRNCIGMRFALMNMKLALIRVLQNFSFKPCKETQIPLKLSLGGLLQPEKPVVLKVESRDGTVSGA
# Sequence of Cytochrome P450 2C19 (Homo sapiens) (P33261 whole entry, looked up): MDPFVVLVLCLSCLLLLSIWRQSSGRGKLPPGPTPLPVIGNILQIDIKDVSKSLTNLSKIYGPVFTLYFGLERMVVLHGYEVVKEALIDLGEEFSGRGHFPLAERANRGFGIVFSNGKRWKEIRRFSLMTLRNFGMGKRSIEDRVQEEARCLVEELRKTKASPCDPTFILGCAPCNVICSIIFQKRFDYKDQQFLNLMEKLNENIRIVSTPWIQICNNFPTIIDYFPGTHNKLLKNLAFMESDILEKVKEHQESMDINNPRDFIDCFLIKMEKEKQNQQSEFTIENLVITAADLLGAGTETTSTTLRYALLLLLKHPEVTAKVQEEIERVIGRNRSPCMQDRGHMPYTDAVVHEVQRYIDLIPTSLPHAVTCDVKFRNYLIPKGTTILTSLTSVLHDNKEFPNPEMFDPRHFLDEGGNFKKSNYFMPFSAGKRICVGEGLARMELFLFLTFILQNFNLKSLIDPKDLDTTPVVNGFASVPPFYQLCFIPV
SMILES,Potency [1],"activity change, negative = inhibition [2]","activity change, negative = inhibition [3]","activity, negative = inhibition [4]",Potency [5],Potency [6],Potency [7],Potency [8],Potency [9],Potency [10],Potency [11],Potency [12],outcome [13],Potency [14],Potency [15],Potency [16],Potency [17]
COCCn1c(=O)c(-c2ccccc2)nc2cnc(N3CCOCC3)nc21,> 11.4 µM,-10.7%,18.3%,-4.75%,> 9.22 µM,> 46 µM,inactive,inactive,inactive,inactive,inactive,inactive,inactive,–,–,–,–
COc1cccc(Cn2c(=O)c(-c3ccc(F)cc3)nc3cncnc32)c1,> 11.4 µM,-16.6%,-9.33%,-13.6%,> 9.22 µM,> 46 µM,inactive,–,inactive,inactive,inactive,inactive,inactive,–,–,–,–
COCCn1c(=O)c(-c2ccc(OC)cc2)nc2cnc(N3CCOCC3)nc21,> 11.4 µM,-13.6%,8.4%,25.9%,> 9.22 µM,> 46 µM,inactive,inactive,inactive,inactive,inactive,inactive,inactive,–,–,–,–
Cc1noc(C)c1-c1ccc2ncnc(NCc3cccs3)c2c1,> 11.4 µM,20.1%,–,–,> 46 µM,> 46 µM,inactive,–,0.501 µM (active),0.447 µM (active),0.158 µM (active),–,inactive,0.398 µM (active),inactive,1.26 µM (active),–
CN(Cc1ccco1)c1cc(-c2ccccc2C(F)(F)F)ncn1,> 11.4 µM,9.11%,-16.3%,3.49%,> 46 µM,> 46 µM,inactive,inactive,inactive,inactive,inactive,inactive,inactive,–,–,–,–
CN(C)c1ncc2nc(-c3ccc(Cl)cc3)c(=O)n(CCC#N)c2n1,> 11.4 µM,7.51%,17.6%,17.6%,> 9.22 µM,> 46 µM,inactive,inactive,inactive,inactive,inactive,inactive,inactive,–,–,–,–
COc1ncc2nc(-c3cccs3)c(=O)n(Cc3cccs3)c2n1,> 11.4 µM,5.34%,5.36%,-1.88%,> 9.22 µM,> 46 µM,inactive,–,inactive,inactive,inactive,inactive,inactive,–,–,–,–
O=c1c(-c2cc(F)cc(F)c2)nc2cnc(N3CCOCC3)nc2n1CCc1ccccc1,> 11.4 µM,29.6%,–,–,> 9.22 µM,> 46 µM,inactive,inactive,inactive,inactive,inactive,inactive,inactive,2.51 µM (active),–,–,–
COc1cccc(Cn2c(=O)c(-c3cn(C)c4ccccc34)nc3cnc(N4CCOCC4)nc32)c1,> 11.4 µM,5%,7.78%,10.6%,> 9.22 µM,> 46 µM,–,inactive,inactive,inactive,inactive,inactive,inactive,–,–,–,–
COCCn1c(=O)c(-c2ccc(OC)cc2)nc2cnc(OCc3ccccc3)nc21,> 11.4 µM,-11.8%,–,7.46%,> 9.22 µM,> 46 µM,inactive,–,inactive,inactive,inactive,inactive,inactive,–,inactive,–,–
c1cncc(-c2cncnc2NCc2cccs2)c1,> 11.4 µM,–,23.6%,-4.79%,> 46 µM,> 46 µM,inactive,inactive,inactive,inactive,inactive,inactive,inactive,0.316 µM (active),inactive,–,2 µM (active)
